JMJD2A Tudor: qHTS Assay for Inhibitors of JMJD2A-Tudor Domain; actives 4.4% (n = 390,000); AID 504339, 2011; Potency, µM (series often up to 114 µM), actives largely listed as inhibitors; Lysine-specific demethylase 4A (Homo sapiens), O75164; AlphaScreen JMJD2A-Tudor / H3K4me3 peptide binding; also: nearly all actives have a fitted effect of over 50% in size
BAZ2B inh: qHTS Assay for Inhibitors of BAZ2B; Bromodomain adjacent to zinc finger domain protein 2B (Homo sapiens), Q9UIF8; AlphaScreen BAZ2B-H3K14Ac peptide displacement; Potency, µM (doses to about 114 µM), most hits filed as inhibitors; actives 4.4% (n = 360,000); AID 504333, 2011; also: nearly all actives have a fitted effect of over 60% in size
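Protein-peptide AlphaScreen: BAZ2B 50 nM, b-H3K14Ac 50 nM, 1x PBS pH 7.4 + 0.01% Tween-20. Preincubation 30 min RT; cpd 30 min RT (top 110 uM); beads 20 min RT, light-protected.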
ALOX12 inh: Primary qHTS assay for inhibitors of human arachidonate 12S-lipoxygenase (ALOX12): Round 2. Potency, µM (series often up to 108 µM), most hits filed as inhibitors. actives 1.1% (n = 580,000). purified 12hLO, xylenol orange hydroperoxide absorbance
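Purified human 12hLO (150 nM final) in 25 mM Hepes, 0.01% Triton X-100, pH 7.0 was preincubated 15 min at room temperature with compound. Then 40 uM arachidonic acid was added, 30 min. Hydroperoxide was read by Fe-XO absorbance ratio 573/405 nm.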
G9a inh: qHTS Assay for Inhibitors of Histone Lysine Methyltransferase G9a; Histone-lysine N-methyltransferase EHMT2 (Homo sapiens), Q96KQ7; G9a H3K9 monomethylation, AlphaScreen, 2 h; Potency, µM (series often up to 102 µM), actives largely listed as inhibitors; actives 8.8% (n = 350,000); AID 504332, 2011; also: nearly all actives have a fitted effect of over 75% in size
Target sequence (Q96KQ7 913-1193 limits assumed): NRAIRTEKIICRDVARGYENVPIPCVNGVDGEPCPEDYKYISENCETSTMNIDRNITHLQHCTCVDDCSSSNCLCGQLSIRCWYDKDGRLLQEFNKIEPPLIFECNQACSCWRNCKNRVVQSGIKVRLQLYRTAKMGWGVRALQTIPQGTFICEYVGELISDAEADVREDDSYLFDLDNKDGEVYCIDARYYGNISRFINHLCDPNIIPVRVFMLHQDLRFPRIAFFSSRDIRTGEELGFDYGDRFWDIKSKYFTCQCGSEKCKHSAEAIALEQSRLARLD
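G9a (20 nM) was preincubated 15 min with compound, then reacted 2 h at room temperature with 500 nM biotin-H3K9 peptide and 20 µM SAM. Monomethyl-H3K9 detected by AlphaScreen using anti-H3K9me1 antibody.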
PLK1 PBD block: qHTS for Inhibitors of PLK1-PDB (polo-like kinase 1 - polo-box domain): Primary Screen; Serine/threonine-protein kinase PLK1 (Homo sapiens), P53350; Plk1 PBD binding of FITC phosphopeptide, fluorescence polarization; Potency, µM, hits mostly inhibitors; actives 2.8% (n = 360,000); also: series mostly up to about 57 µM; nearly all actives have a fitted effect of over 65% in size
HP1b chromo inh: HTS for Inhibitors of HP1-beta Chromodomain Interactions with Methylated Histone Tails. AlphaScreen HP1-beta / biotin-H3K9me3 peptide binding. Potency, µM (doses to about 114 µM), actives largely listed as inhibitors. actives 0.56% (n = 390,000). AID 540317, 2011; also: nearly all actives have a fitted effect of over 70% in size
Target sequence (P83916 whole entry, looked up): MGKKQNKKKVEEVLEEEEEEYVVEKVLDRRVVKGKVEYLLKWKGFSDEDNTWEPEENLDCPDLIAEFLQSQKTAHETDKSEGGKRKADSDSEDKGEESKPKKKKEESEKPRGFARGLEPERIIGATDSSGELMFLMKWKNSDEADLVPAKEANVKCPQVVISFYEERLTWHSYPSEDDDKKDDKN
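AlphaScreen: HP1-beta (50 nM) preformed 30 min with biotin-H3(1-18)K9me3 peptide (50 nM) in PBS pH 7.4, 0.01% Tween-20. Compound added for 30 min at RT, then streptavidin donor/nickel chelate acceptor beads (10 ug/mL) for 30 min.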
A number is an active result; - = inactive; ? = inconclusive; . = no result shown; [ ] = remark or other dose. Rows were chosen to be rich in hits. Some 9% of all compounds tested hit in one or more screens of this group. Calls follow the shape of the dose curve; as a rule, active = well fitted curve in the direction sought with a large enough effect; inconclusive = small, poorly fitted or top-dose-only effect, or another doubt; inactive = no such curve, though single readings can be large; an effect the other way counts as inactive or inconclusive.

SMILES	JMJD2A Tudor	BAZ2B inh	ALOX12 inh	G9a inh	PLK1 PBD block	HP1b chromo inh
Cc1ccc(-c2n[nH]c(=S)c3ccccc23)cc1S(=O)(=O)NCC1CCCO1 (stereo not drawn)	17.8µM	-	?	22.4µM	-	-
CCOc1ccc(OCC)c(NC(=O)C2C3C=CC(O3)C2C(=O)NCc2ccco2)c1 (stereo not drawn)	?	?	-	50µM	-	-
Cc1cc2oc(=O)cc(-c3ccccc3)c2c(C)c1-c1ccc(N(C)C)cc1	?	.	-	28µM	-	-
Cc1ccc(S(=O)(=O)N(C)CC(=O)OCC(=O)NCCN2C(=O)CSC2=O)cc1	-	-	-	-[2.33 µM]	-	-
COc1ccc(Cn2c(=O)[nH]c3cc(C(=O)NCCCN4CCCCCC4)ccc3c2=O)cc1	14µM	-	?	56µM	-	-
CN(C)c1cc[n+](/C(C(=S)Nc2ccc(SC(F)F)cc2)=C(/[O-])c2ccccc2)cc1	?	.	-	?	-	-
O=C(O)/C(CC(=O)c1ccc(Cl)cc1)=N/Nc1ccc([N+](=O)[O-])cc1[N+](=O)[O-]	40µM	40µM	?	-[2.33 µM]	24µM	-
CC(C)C(NS(=O)(=O)c1cccc2nsnc12)C(=O)NCc1ccco1 (stereo not drawn)	-	-	-	-	-	-
COc1ccc(Cl)cc1NC(=O)CCc1ncc(-c2c(F)cccc2F)o1	.	.	-	.	.	.
CCOC(=O)N/N=C(C)/C=C/c1ccccc1	-	-	-	-	-	-
CC(=NNC(=S)Nc1cccc(Cl)c1)c1ccccn1	25.1µM	.	?	.	-	?
c1ccc2c(C[C@@H]3CNCCN3CCCCC3CCCCC3)cccc2c1	?	.	-	.	-	-
COc1cccc(C(=O)NCC(c2ccc3c(c2)OCO3)N2CCN(c3ccc(F)cc3)CC2)c1 (stereo not drawn)	?	-	-	45µM	-	-
O=[N+]([O-])c1ccc(OCCCCN2CCc3ccccc3C2)cc1	20µM	79.4µM	?	35.5µM	-	?
Cc1cccc(CN2C[C@]34C=C[C@@H](C[C@@H]3S2(=O)=O)O4)c1	-	-	-	?	-	-
Cc1ccc(Cn2c(S(=O)(=O)O)nc3ccccc32)cc1	-	-	?	-	23.8µM	-
S=c1[nH]nc(Cc2ccccc2)n1Cc1ccco1	3.98µM	-	35.5µM	?	-	-
COc1ccnc(CSC(N)=Nc2ccccc2OC)c1	45µM	?	?	8.9µM	-	-
Cc1cc(C)cc(NC(=O)c2ccc([N+](=O)[O-])o2)c1	?	?	?	?	-	-
CN(CCCNC(=O)C1CCC(=O)N1Cc1ccccc1Cl)c1ccccc1 (stereo not drawn)	-	-	?	-	-	-
Cc1ccc(NC(=O)CCNC(=O)c2ccco2)cc1	-	-	-	-	-	-
CCCNC(=O)C1(C)CCN1C(=O)c1cc(C)n(C)n1 (stereo not drawn)	.	.	-	.	-	.
COc1ccc(Oc2ccc(N/C=C3/CCCC3=O)cc2)cc1	-	-	-	?	-	-
CCN1CCN(C(=S)c2ccc(Br)cc2)CC1	-	-	-	-[0.501 µM]	8.4µM	?
Cc1ccc(S(=O)(=O)c2nnn3c2nc(NC2CCCCC2)c2sccc23)cc1	-	-	-	-	.	-
SMILES	JMJD2A Tudor	BAZ2B inh	ALOX12 inh	G9a inh	PLK1 PBD block	HP1b chromo inh
COc1cc2c(c(OC)c1OC)-c1ccc(OC)c(=O)cc1[C@@H](N(C)CC#CCO)CC2	-	-	-	-[2.33 µM]	-	-
CC(C)NC(=S)NN=C1c2ccccc2-c2ccccc21	-	-	?	-	-	-
CCC(=O)Nc1cc(Cl)ccc1C(=O)O	79µM	?	-	-	-	-
Clc1ccc(OCCN2CCCCC2)cc1Cl	22.4µM	?	?	?	-	-
CCOC(=O)c1sc2cccc(F)c2c1S(=O)(=O)N1CCN(c2cccc(Cl)c2)CC1	-	?	?	8.9µM	.	-
COC(=O)Cn1ccc2cc(S(=O)(=O)N3CCCCC3)ccc21	-	-	-	-	-	-
O=C1NCc2ccccc2CC12CCN(Cc1ccccc1OC(F)(F)F)C2 (stereo not drawn)	.	.	-[6.33 µM]	.	.	.
Cc1ccc(S(=O)(=O)Cc2ccc(C(=O)OCc3ccccc3)cc2)cc1	-	-	-	-	-	-
CC(C)(C)c1nnc(NS(=O)(=O)c2ccc([N+](=O)[O-])cc2)s1	-	-	?	10µM	23.8µM	-
O=S(=O)(NCCSc1nc2ccccc2o1)c1ccccc1	-[11.4 µM]	-	-	-	8.4µM	-
OCC(O)COc1cccc2ccccc12 (stereo not drawn)	.	.	-	-	.	.
CC(=O)Nc1ccc(S(=O)(=O)Nc2nc3ccc([N+](=O)[O-])cc3s2)cc1	-[11.4 µM]	-	?	44.7µM	-	-
CCN(CC)C1=CC2=CC(=C(C#N)C#N)CCC2CC1 (stereo not drawn)	-	-	-	-	-	-
COc1ccc(/C=C/C(=O)c2ccc(OC)cc2)cc1	.	.	-	.	.	.
COc1cc(OC)c(C(=O)Nc2ccc(S(=O)(=O)N3CCCCC3)cc2)cc1OC	-	-	?	-[0.501 µM]	-	-
COc1ccc(/C=C2\C(=O)NC(=O)c3ccccc32)cc1OC	-	.	?	.	4.74µM	-
CCCOC(=O)C(C#N)c1nc2ccccc2nc1Cl (stereo not drawn)	.	.	17.8µM	.	.	.
Cc1cc2n(n1)C(c1ccc(N(C)C)cc1)Nc1ccccc1-2 (stereo not drawn)	45µM	-	-	-	-	-
C/C(=N\Nc1nc2c(s1)CCCC2)c1ccc(Cl)cc1	?	45µM	40µM	?	?	-
O=C(CSc1nccc(=O)[nH]1)c1c[nH]c2ccccc12	-	-	-	.	-	-
CS(=O)(=O)c1ccc2nc(NC(=O)CS(=O)(=O)c3ccc(Cl)cc3)sc2c1	-	-	?	-	.	-
COC(=O)c1ccc(COc2ccc(/C=N/Nc3nc(C)cc(=O)[nH]3)cc2)cc1	-	-	-	-	-	-
Cc1ccc(-c2nc3cc(C(C)C)ccc3o2)cc1NC(=O)c1cc2ccccc2o1	-	-	-	-	.	-
O=C(O)c1nccnc1C(=O)Nc1ccc(Oc2c(Cl)cccc2Cl)nc1	-	?	?	.	-	-
O=C(NCC(c1ccc(F)cc1)N1CCOCC1)c1ccc(Br)o1 (stereo not drawn)	-	?	?	50µM	-	-
COc1ccc(N2CCC(CNC(=S)Nc3cc(C)cc(C)c3)C2)cc1 (stereo not drawn)	20µM	3.2µM	?	?	-	16µM
